Laboratory results taken from the supplement of paper PMC6555819.

Experiments:
Experiment in all cases: PBM binding z-score (relative to random genomic background probes); higher = stronger binding; sequences stand for … in GC…GCGATTGACAGCGTAGAATGAAGG
[1] = system: FXR:RXRa (NR concentration 270 nM, RXRa partner concentration 90 nM)
Summary of the method: (§1)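 Binding buffer was PBS pH 7.4 with 2% milk, 0.02% Triton X-100, 1 mM DTT, 0.2 mg/mL BSA and 0.4 mg/ml salmon testes DNA. In it, ligand-free nuclear receptor dimers were incubated 1 h on custom Agilent 4×180K protein-binding microarrays carrying double-stranded probes. Antibodies against each partner (one per run) detected binding, and z-scores were calculated against random background probes after regression normalization of scanned fluorescence.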

[2] = system: LXRa:RXRa (NR concentration 270 nM, RXRa partner concentration 90 nM)
Summary of the method: as §1

[3] = system: LXRa homodimer (NR concentration 270 nM)
Summary of the method: as §1

[4] = system: LXRb:RXRa (NR concentration 270 nM, RXRa partner concentration 90 nM)
Summary of the method: as §1

[5] = system: LXRb homodimer (NR concentration 270 nM)
Summary of the method: as §1

[6] = system: PPARa:RXRa (NR concentration 270 nM, RXRa partner concentration 90 nM)
Summary of the method: as §1

[7] = system: PPARg:RXRa (NR concentration 180 nM, RXRa partner concentration 90 nM)
Summary of the method: as §1

[8] = system: PPARg:RXRa 270nM:90nM, anti-RXR (NR concentration 270 nM, RXRa partner concentration 90 nM)
Summary of the method: as §1

[9] = system: PPARg:RXRa 30nM:10nM, anti-RXR (NR concentration 30 nM, RXRa partner concentration 10 nM)
Summary of the method: as §1

[10] = system: PPARg:RXRa 90nM:30nM, anti-RXR (NR concentration 90 nM, RXRa partner concentration 30 nM)
Summary of the method: as §1

Sequence | PBM binding z-score [1] | PBM binding z-score [2] | PBM binding z-score [3] | PBM binding z-score [4] | PBM binding z-score [5] | PBM binding z-score [6] | PBM binding z-score [7] | PBM binding z-score [8] | PBM binding z-score [9] | PBM binding z-score [10]
ATCTCTAGGTAAGACTCAGTGCAGTGAAGAACGC | 0.188 | 0.383 | 0.212 | -0.0859 | 0.687 | -0.163 | -0.0807 | 0.0157 | 0.104 | -0.0649
CAGCCTATGTCAGGGCCAGTATAGGAGGAACGTT | -0.392 | -0.569 | -0.136 | -0.524 | -0.259 | -0.324 | 0.129 | -0.472 | -0.514 | -0.506
TCGAGTAGGTAAGTCGGGGCATTCAGCCAACATA | -0.0236 | -0.0704 | -0.439 | -0.175 | -0.922 | 0.0443 | -0.3 | 0.0863 | 0.929 | 0.572
ATCTCTAGGTAAGCCTCAGTTCAGTGAAGAACGC | 0.31 | 0.658 | 0.468 | 0.438 | 0.861 | 0.35 | -0.00624 | 0.396 | -0.0235 | 0.487
TCTCGGAGGACACGACGGTCAGAGCTTTCCAGAG | 0.205 | 0.0184 | -0.415 | -0.277 | -1.16 | 0.197 | -0.0353 | 0.515 | 1.6 | 1.3
ATCTCTAGGTAAGACTCACTTCAGTGAAGAACGC | 0.0875 | 0.0793 | -0.134 | 0.11 | 0.863 | 0.00782 | 0.276 | 0.0551 | 0.479 | 0.192
CGAACTAGGTCATTGACAGGACAGTGAATAGTAA | 4.56 | 2.89 | 0.461 | 2.07 | 0.0276 | 4.67 | 7.66 | 6.13 | 3.8 | 5.54
TGTATGAGGTTATAAGATCAGGGAACGTTGCAAA | 1.68 | 1.72 | 0.117 | 1.22 | 0.92 | 2.51 | 1.04 | 1.47 | 0.966 | 1.2
GCTGCTAGGTCAGGTTGGTCCGCTAACGGGTACG | 1.45 | 0.788 | -0.309 | 0.439 | 0.221 | 1.46 | 0.195 | 0.764 | -0.421 | 0.25
TCTAGCAGGCCAGTGGGTCACTCAAGAGGTACGG | 0.165 | 0.09 | -0.387 | 0.111 | -1.21 | 1.83 | 1.59 | 2.19 | 1.78 | 2.09
TCATATAGGTAATACATGTGAAAGTCGGCATCTA | 0.838 | 1.1 | 0.394 | 0.937 | 0.272 | 1.43 | 1.42 | 2.35 | 3.69 | 3.13
ACACACAGGTGATGAAGGTAACTCAGGCTATCAT | -0.0193 | 0.147 | 0.256 | -0.0371 | -0.0459 | 0.299 | 0.913 | 0.223 | 0.238 | 0.167
GCTAGCAGGCCATTTGGGTAACTCAATGACGGGC | -0.758 | -0.699 | -0.371 | -0.899 | -0.88 | -0.267 | 0.519 | -0.594 | -0.844 | -0.634
CCGGACAGGTGAAAGGTAACTCAGTCTGGTACGC | 0.736 | 0.472 | -0.206 | 0.874 | -0.858 | 3.17 | 4.79 | 5.2 | 3.2 | 5.45
TCATATAGGTACACAGGTGAAAGTCCGTAAGTTA | 0.94 | 1.1 | 0.566 | 1.09 | 0.0342 | 1.94 | 2.32 | 3.69 | 4.18 | 4.15
CCGAGTGGGGCAAGGTTACCATAACGCACAGCCA | 0.236 | 0.965 | -0.227 | 0.664 | -0.711 | 1.78 | 2.73 | 2.77 | 0.815 | 2.3
CCTATTAGTTGACCATAAGGGCAATCGAAGCTCG | 0.68 | 0.259 | 0.71 | 0.623 | 0.695 | 0.456 | 0.434 | 0.366 | 0.122 | 0.461
CCTACTGGGCCACGGTCATTGATCAGTCAAAGCA | -0.282 | -0.19 | 0.043 | -0.408 | -0.712 | 1.3 | 2.11 | 2.06 | -0.0299 | 1.1
ATCGAAAGGTCGAAGTGAGTATAGAGAAAGGGAA | 3.94 | 3.53 | 0.221 | 2.69 | 0.919 | 4.23 | 2.38 | 3.01 | 1.33 | 2.56
CGTCCAAGCTCAAGGTCAGTGAAAGAGACTCGAA | 1.45 | 1.33 | 0.213 | 1.25 | -0.283 | 1.93 | 0.495 | 1.14 | 0.132 | 0.792
CGTCCAAGGGCAGAGAGGTCAGTGAATGCCGAGT | 1.75 | 1.84 | 0.628 | 1.59 | -0.506 | 2.5 | 0.642 | 1.19 | -0.361 | 0.293
CCGACTGGCGCAGAAAGGTTACCATACCATCCGG | 0.0917 | 0.658 | -0.132 | 0.749 | -1.07 | 1.8 | 0.613 | 1.16 | -0.315 | 0.337
CAAACTAGGTCAAGAGGTCATAGTCCGCTTCCCG | 6.79 | 6.06 | 5.4 | 4.74 | 1.48 | 6.55 | 9.82 | 8 | 6.96 | 8.16
CCTACTGGGCCAAGGTCAATGATCAGTCAAAGCA | 2.52 | 2.33 | 0.441 | 2.32 | -0.518 | 3.85 | 4.03 | 4.33 | 2.07 | 3.39

Sequence | PBM binding z-score [1] | PBM binding z-score [2] | PBM binding z-score [3] | PBM binding z-score [4] | PBM binding z-score [5] | PBM binding z-score [6] | PBM binding z-score [7] | PBM binding z-score [8] | PBM binding z-score [9] | PBM binding z-score [10]
GCTCGGAGGACAAGGTCAGAACTTTGTCCGTAGA | 1.86 | 1.64 | -0.253 | 1.31 | -0.462 | 2.22 | 0.592 | 1.57 | 0.0801 | 0.802
ATCTCTAGGTAAAAGTTCGGTGAATCCCGAGGAT | 0.161 | 0.141 | 0.132 | 0.00747 | 0.757 | 2.68 | 5.39 | 6.18 | 4.88 | 6.61
TCTCGGAGGACCCGAAGGTCAGAGCTTTCCAGAG | 0.805 | 0.637 | -0.12 | 0.902 | -1.45 | 1.69 | 0.0649 | 1.18 | 1.64 | 1.63
CCGACTGGGGCATAAGGTTACTATAAGCCAGCCC | 0.52 | 3.57 | 0.0863 | 1.26 | -1.18 | 1.63 | 2.33 | 2.96 | 0.95 | 2.34
ATCGAAAAGTCGACGAGGTGAGTATACACCGTTT | 0.048 | -0.0396 | -0.471 | 0.0525 | -0.29 | 0.426 | 0.914 | 0.0655 | 0.0856 | -0.125
ATATATAGGTTAAGGGTCATTCAGGTTGGTTCGC | 5.73 | 5.29 | 4.07 | 4.88 | 1.86 | 6.8 | 11.9 | 9.9 | 10.7 | 11.7
CGACCAAGGTCATAGGAGGTCAGTGAAGACAGAT | 7.7 | 7.58 | 4.51 | 5.89 | 0.466 | 5.7 | 6.04 | 5.91 | 2.45 | 4.68
CATACAGTGTCAGCTAGGCCAGAGTAGGGACGGC | -0.279 | -0.284 | -0.667 | -0.652 | 0.0378 | -0.3 | 0.467 | -0.284 | -0.315 | -0.243
ATCGACAGGTCGACGAGGTGAGTATACACCGTTT | 0.539 | 0.314 | -0.541 | 0.288 | -0.436 | 1.42 | 1.11 | 0.392 | 0.0912 | -0.0285
GCACACAGGTGAAACGCAGGTAACTCAGGGTGGC | 0.021 | 0.302 | -0.342 | -0.349 | -0.845 | 0.939 | 0.853 | 0.355 | -0.481 | -0.0562
TTACCCAGGTGAAAGGTCGTTGATGCACGCCTTG | 2.92 | 3.07 | 0.858 | 2.75 | -0.247 | 5.24 | 9.35 | 8.61 | 7.49 | 10.2
TAGCCTAGGTCATGGGACAGTATACCACGCGAAC | 5.01 | 3.4 | 0.47 | 3.01 | 0.331 | 4.29 | 3.92 | 3.74 | 1.14 | 2.55
CAAACTAGGTCAAGGTCAATGTCGGTTTGTGCCA | 6.03 | 5 | 3.19 | 4.14 | 1.08 | 5.94 | 9.35 | 7.99 | 6.08 | 8.16
CCTACTGGGCCATCAGGTCATTGTTATCAACGTT | 1.46 | 1.31 | 1.14 | 1.7 | -0.00639 | 2.76 | 2.54 | 3.66 | 1.36 | 2.74
CAAACTAGGGCAAGGTCAAAGTCGGTTTGTGCCA | 5.18 | 4.46 | 2.44 | 3.77 | 0.468 | 5.56 | 7.92 | 6.99 | 4.88 | 7.3
ACTTACGGGTCAACGAGGTTATGGCACGCGTATA | 7.06 | 5.06 | 0.89 | 4.51 | 0.72 | 5.54 | 5.52 | 5.67 | 2.05 | 3.95
TCATATAGCTAAATGCTAGGTGAAAGTCCGATCT | 0.567 | 0.2 | -0.0142 | 0.288 | -0.55 | 0.6 | 0.313 | 1.67 | 2.82 | 2.07
CCTTACGGATCAAGGTTATAGCACGGGTGGTACG | 0.336 | 0.57 | 0.38 | 0.5 | 0.21 | 0.917 | 0.684 | 0.188 | -0.114 | 0.0556
CAAACTAGGTCCAAGGTCAAAGTCGAGCCAACCA | 3.97 | 3.48 | 1.97 | 3.75 | 0.508 | 5.32 | 9.35 | 7.68 | 7.65 | 8.28
TCTAGCAGGCCAGAGGCTCACTCAAGAGGTACGG | -1.6 | -1.07 | -0.954 | -0.966 | -1.81 | -0.344 | 0.578 | 1.01 | 1.38 | 1.21
CAAATTAGGTCACGAAAGGTCAAAGTCGAATGAC | 7.62 | 8.19 | 7.52 | 7.45 | 3.07 | 6.87 | 10.1 | 8.6 | 6.67 | 8.69
ACTAGTTGGTCAGCGGAGGTCACACACAATTCGG | 2.84 | 3.44 | 3.05 | 3.15 | 0.932 | 3.52 | 1.91 | 2.26 | 1.3 | 1.68
ATAATGAGGTTATACGTAGATCAGGGAAGAAAGT | 2.27 | 2.55 | 0.45 | 1.89 | 0.893 | 3.42 | 2.56 | 2.38 | 0.895 | 1.89
TCTAGTTGGTCAAAGTTCACACACTCGAAATGCG | 3.96 | 4.54 | 4.63 | 3.66 | 1.36 | 5.5 | 9.83 | 9.2 | 8.79 | 9.75
